Test results reported in PubChem BioAssay AID1345085 (National Center for Advancing Translational Sciences (NCATS), 2018).
Results filed as inconclusive are left out. A number with no mark means an inactive call. Active and inactive are the calls of the source. The call rests on the fitted dose curve; in most records, active means well fitted cell-killing curve with a large enough effect; inconclusive means small, poorly fitted or top-dose-only effect, or effect the other way; inactive means no such curve, though single readings can be large or run the other way.

tested on: Jar; assay: Confirmatory qHTS for gynecologic anti-cancer compounds from libraries of approved drugs and bioactive compounds; settings: gynecologic cancer cell panel viability, ATPlite luminescence, 48 h; series mostly up to 57.6 µM; activity change, negative = viability loss: at the top concentration; further: nearly all actives have a fitted effect of over 55% in size
How it was run: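 Viability is measured as ATP-dependent luciferase light using ATPlite, read 15 min after reagent addition at room temperature. Compounds, in DMSO, span 57.5 uM down to 0.977 nM over 11 threefold steps for 48 h.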
On the % scale 0 is the no-effect control and ±100 the full control effect; potency means the concentration at half of the fitted maximal effect.

Compound | Potency | activity change, negative = viability loss [%]
CCCCc1nc2cc(/C=C/C(=O)NO)ccc2n1CCN(CC)CC | 1.22 µM (active) | 
CCc1c2c(nc3ccc(O)cc13)-c1cc3c(c(=O)n1C2)COC(=O)[C@]3(O)CC | 1.72 µM (active) | 
Cn1cc(-c2[nH]c3cc(NC(=O)[C@H](N)C4CCCCC4)cc4c3c2C=NNC4=O)cn1 | 10.9 µM (active) | 
Nc1ccccc1NC(=O)c1ccc(CNC(=O)OCc2cccnc2)cc1 | 4.32 µM (active) | 
Cc1ccc(NC(=O)c2ccc(CN3CCN(C)CC3)cc2)cc1Nc1nccc(-c2cccnc2)n1 |  | -3.28
Cc1cc(Nc2nc(N[C@@H](C)c3ncc(F)cn3)ncc2Cl)n[nH]1 |  | 19.1
CC(C)(C(=O)NCC(F)(F)C(F)(F)F)C(=O)NC1C(=O)Nc2ccccc2-c2ccccc21 (configuration not stated) |  | 2.12
COC(C)(C)CCn1nc(Nc2c(C)cccc2C)c2cnc(Nc3ccc(OCCN4CCCC4)c(F)c3)nc21 | 27.3 µM (active) | 
O=C(c1ccc(F)c(F)c1Nc1ccc(I)cc1F)N1CC(O)([C@@H]2CCCCN2)C1 | 21.7 µM (active) | 
Cc1ccc(C(N)=O)cc1Nc1nccc(-c2cn(C(C)C)c3cnccc23)n1 | 6.85 µM (active) | 
COc1ccccc1N1CCN(CC(O)COc2cccc3ccccc23)CC1 (configuration not stated) |  | -22.6
Nc1ccc(C(=O)Nc2cccc(-c3nc(N4CCOCC4)c4oc5ncccc5c4n3)c2)cn1 | 5.44 µM (active) | 
CNCc1ccc(-c2[nH]c3cc(F)cc4c3c2CCNC4=O)cc1 |  | 25.3
NC(=O)c1cnc(-c2ccc(C3(N)CCC3)cc2)c(-c2ccccc2)c1 | 27.3 µM (active) | 
CNC1CCC(N(Cc2cccc(-c3ccncc3)c2)C(=O)c2sc3ccccc3c2Cl)CC1 (configuration not stated) | 34.3 µM (active) | 
O=C(CCCCCCNC(=O)c1cnc(N(c2ccccc2)c2ccccc2)nc1)NO | 8.63 µM (active) | 
O=c1[nH]c(=O)n([C@H]2C[C@H](O)[C@@H](CO)O2)cc1C(F)(F)F |  | -21
CCC(=O)N1CCN(c2ccc(-n3c(=O)ccc4cnc5ccc(-c6cnc7ccccc7c6)cc5c43)cc2C(F)(F)F)CC1 | 1.57 µM (active) | 
CN1CCN(Cc2ccc(NC(=O)Nc3ccc(Oc4cc(NC(=O)C5CC5)ncn4)cc3)cc2C(F)(F)F)CC1 | 19.3 µM (active) | 

Compound | Potency | activity change, negative = viability loss [%]
CC(C)(C)C(=O)OCOP(=O)(COCCn1cnc2c(N)ncnc21)OCOC(=O)C(C)(C)C | 9.68 µM (active) | 
Cc1cnc(Nc2cccc(CN3CCOCC3)c2)nc1Nc1cccc(S(=O)(=O)NC(C)(C)C)c1 | 21.7 µM (active) | 
CCCCc1oc2ccc(NS(C)(=O)=O)cc2c1C(=O)c1ccc(OCCCN(CCCC)CCCC)cc1 | 30.6 µM (active) | 
C1CCC(C(CC2CCCCN2)C2CCCCC2)CC1 (configuration not stated) | 24.3 µM (active) | 
CC1=C(CO)C(=O)O[C@@H]([C@@H](C)[C@H]2CC[C@H]3[C@@H]4C[C@H]5O[C@]56[C@@H](O)C=CC(=O)[C@]6(C)[C@H]4CC[C@]23C)C1 | 8.41 µM (active) | 
OC[C@H]1O[C@@H](n2cnc3c(=S)nc[nH]c32)[C@H](O)[C@@H]1O | 12.2 µM (active) | 
Cn1cnc([N+](=O)[O-])c1Sc1ncnc2nc[nH]c12 | 27.3 µM (active) | 
COc1ccc2c(c1OC)C(=O)O[C@@H]2[C@H]1c2c(cc3c(c2OC)OCO3)CCN1C | 30.6 µM (active) | 
CN(C)CC/C=C1\c2ccccc2COc2ccccc21 |  | -9.39
NC(=O)Nc1cc(-c2cccc(F)c2)sc1C(=O)NC1CCCNC1 (configuration not stated) | 1.22 µM (active) | 
Cc1ccn(-c2ccc(-c3ncco3)cc2)c(=O)c1-c1ccc2nc(N)ncc2c1 |  | -26.5
O=C(/C=C/c1cccc(S(=O)(=O)Nc2ccccc2)c1)NO | 0.943 µM (active) | 
O=C(c1ccc(/C=C/c2n[nH]c3ccccc23)cc1)N1CCNCC1 | 30.6 µM (active) | 
COc1cccc2c1C(=O)c1c(O)c3c(c(O)c1C2=O)C[C@@](O)(C(=O)CO)C[C@@H]3O[C@H]1C[C@H](N)[C@H](O[C@@H]2CCCCO2)[C@H](C)O1 | 13.7 µM (active) | 
Cc1cnc(Nc2ccc(CN3CCOCC3)cc2)nc1Nc1cccc(S(=O)(=O)NC(C)(C)C)c1 | 9.68 µM (active) | 
COc1c(C)c2c(c(O)c1C/C=C(\C)CCC(=O)OCCN1CCOCC1)C(=O)OC2 |  | -6.9
CN(C)C(CCOc1cccc2ccccc12)c1ccccc1 (configuration not stated) |  | 2.73
C[C@]12CCC(=O)C=C1[C@@H]1C[C@@H]1[C@H]1[C@@H]3[C@@H]4C[C@@H]4[C@@]4(CCC(=O)O4)[C@@]3(C)CC[C@@H]12 |  | -5.53
